This is one part of a sample in which hits are shown more often than they occur.
VACV E9 pol inh: vaccinia E9 polymerase processive synthesis inhibitors, primary screen, biochemical, absorbance; Vaccinia virus DNA polymerase (E9) processive complex; normalized absorbance, % (no concentration beside the values); AID 493162, 2011; in vitro processive DNA synthesis, absorbance read-out; active compounds read low; actives 0.94% (n = 46,000); in the data active means normalized absorbance mostly below about 85%, no sharp cut-off; inactive means mostly above about 86%
Large screens that a line does not name were inactive.

Cc1cc(O)c(CN2CCN(C)CC2)c2oc(=O)c3ccccc3c12	VACV E9 pol inh 81
COc1cc(Br)cc(C=Nc2ccccc2)c1O	none
COC(=O)c1c2c(n3ccccc13)C(=O)c1ccccc1C2=O	VACV E9 pol inh 62
CCN(Cc1ccccc1)CC(O)COc1ccc(Cl)cc1Cl (stereo not given)	none
CCN1CCN(c2cc(C)c3ccc(OC)cc3n2)CC1	none
N=C1c2ccccc2CN1Nc1ncc(C(F)(F)F)cc1Cl	none
CC(C)Oc1ccc(C(=O)N=c2sc3cc(Cl)ccc3n2C)cc1	none
O=C(/C=N/O)Nc1ccccc1C(=O)O	none
O=C1Nc2ccccc2/C1=N/N1C(=O)CNC1=O	none
O=C(NCCCN1CCCCC1)c1cc(Sc2ccc(F)cc2)nc2ccccc12	none
Oc1c(Br)cc(Br)cc1C=Nc1ccccc1F	VACV E9 pol inh 81
CCc1nc2c(cnn2-c2ccc(F)cc2)c(=O)n1-c1ccc(OC)c(Cl)c1	none
Cc1ccc(C(=O)Nc2nc3c(s2)C(=O)CC(C)(C)C3)cc1	none
CCOC(=O)c1c(NC(=O)COc2ccccc2OC)sc2c1CCCC2	none
CS[C@H](C)[C@H](OC(C)=O)C(=O)N(C)CCN(C)C (tested in a mixture with another compound)	VACV E9 pol inh 15
CCCCN(C)c1nc2ccccc2c(=O)n1-c1ccc(Cl)cc1	none
COc1ccc(CNC(=O)Cn2c3ccccc3c3nc(=O)cc(C)n32)cc1	none
CC(C)(C)C(=O)Nc1ccc(O)c(-c2nc3ccccc3s2)c1	none
CC1CN(C(=O)CCC(=O)NC2CCCC2)c2ccccc2O1 (stereo not given)	none
Oc1ccc(N=Cc2ccccc2)cc1-c1nc2ccccc2s1	VACV E9 pol inh 84
O=C1/C(=C/C=C/c2ccccc2)SC(=S)N1c1cccc(F)c1	none
Cc1ccc(/C=C2\N=C(c3ccccc3)OC2=O)o1	none
COc1ccc(-c2csc(NC(=O)CCOc3ccccc3)n2)cc1	none
Cc1cc(C)cc(NC(=O)CSc2nnc(NC(=O)C(C)C)s2)c1	none
O=C(O)c1ccccc1NCc1ccccc1Cl	none
Cc1cc(N(C)Cc2ccccc2)ncn1	none
CN(C)CCNc1cc(-c2ccncc2)nc2ccccc12	none
Cc1nc(SCC(=O)Nc2ccc(-c3ccccc3)cc2)c2c3c(sc2n1)CCC3	none
CNCC(O)(c1ccc(Cl)cc1)c1ccc(Cl)cc1	none
COc1ccc(S(=O)(=O)NCCC23CC4CC(CC(C4)C2)C3)cc1	none
NC(=O)CS(=O)(=O)c1ccccc1	none
Fc1ccc(-c2onc3ccc(-c4ccn[nH]4)cc23)cc1	VACV E9 pol inh 79
CC(c1ccccc1)N1C(=O)NC(=O)/C(=C/c2coc3ccccc3c2=O)C1=O (stereo not given)	none
CN(C)C=Nc1ncc2c([nH]c3ccccc32)c1C#N	VACV E9 pol inh 89
O=C(O)CCCC(=O)Nc1ccc(-c2nc3ccccc3[nH]2)cc1	VACV E9 pol inh 60
CCCc1nc2c(o1)NC(N)=C(C#N)C2c1cnn(-c2ccccc2)c1C (stereo not given)	none
COc1ccc(-c2cc3ccccn3c2C(=O)c2cccnc2)c(OC)c1	VACV E9 pol inh 44
COc1ccc2c(C)cc(SCC(=O)Nc3ccccc3)nc2c1	none
CCn1c2ccccc2c2cc(CN3CCN(Cc4cccc(C)c4)CC3)ccc21	none
COc1cccc(/C(O)=C2\C(=O)C(=O)N(c3ccccn3)C2c2ccccc2)c1 (stereo not given)	none
Cc1ccccc1-n1c(SCCc2ccccc2)nc2ccccc2c1=O	none
O=C1c2ccccc2-c2n[nH]c(=O)c3ccc(N4CCOCC4)c1c23	none
CCN(CC)S(=O)(=O)c1ccc(-c2nc3ccccc3s2)cc1	none
COC(=O)CSC1=C(C#N)C(=O)NC(/C=C/c2ccccc2)S1 (stereo not given)	none
COc1ccc(CSC2=C(C#N)C(=O)NC3(CCCCC3)S2)cc1	VACV E9 pol inh 71
O=C(O)c1ccccc1NCc1ccc(Cl)cc1	VACV E9 pol inh 53
COC(=O)c1cc(-c2cccnc2)nc2ccccc12	none
CCc1ccc(NC(=O)c2[nH]nc3c2CSc2ccccc2-3)cc1	none
Fc1cccc(CSCc2c(F)cccc2Cl)c1	none
O=C(NC1=NCCCCCN1)Nc1cccc(Cl)c1	none
CCOc1cccc(=O)c2c(C)n(-c3ccc(OC)cc3)c(C)c12	none
CCc1ccc(NC(=O)Cc2cccs2)cc1	none
Cc1ccc(S(=O)(=O)c2nc(NN)sc2Cl)cc1	none
O=C(O)CNC(=O)COc1cccc(Br)c1	none
O=C(NCC1CCCO1)c1cc2c(s1)CCC2 (stereo not given)	none
CC1CCN(CCCNC(=O)c2cc3c(=O)n(C)c4ccccc4c3s2)CC1	VACV E9 pol inh 58.7
CN1/C(=C\C=C2C(=O)c3ccccc3C2=O)Sc2ccccc21	none
CC(=O)Nc1cc(C(=O)N2CC=C(c3ccccc3)CC2)ccc1Sc1ccc(Cl)cc1	none
O=C1N/C(=N\O)S/C1=C/c1ccc(O)cc1	VACV E9 pol inh 84.2
CC(=O)Nc1ccc2c(c1)C1C=CCC1C(c1cccc(Cl)c1Cl)N2 (stereo not given)	none
CCN1C(=O)/C(=C/C=C2\N(C)c3c(ccc4cccnc34)C2(C)C)SC1=S	none
CCCNCC(O)COc1ccccc1 (stereo not given) (tested in a mixture with another compound)	none
c1ccc(CC2CCN(Cc3nnc(-c4ccccc4)o3)CC2)cc1	none
CC1CC(C)CN(CCCNC(=O)c2cc3c(=O)[nH]c4ccccc4c3s2)C1 (stereo not given)	VACV E9 pol inh 57.8
COc1ccc(OC)c(NC(=O)c2cccnc2)c1	none
Cc1oc(-c2ccccc2)cc1C(=O)NC(C)C12CC3CC(CC(C3)C1)C2 (stereo not given)	none
COc1ccc(C(=O)NCc2nnc(SC(C)C)n2Cc2ccccc2)cc1	none
CCCNC(=O)Cn1cc2c(n1)CCCCC2	none
CCOc1ccccc1C(=O)NC1CCCCCC1	none
CC(C)c1ccccc1OCC(O)CN(C)C1CCCCC1 (stereo not given)	none
CNN1C(=O)c2cccc3cccc(c23)C1=O	VACV E9 pol inh 63.6
COc1cccc(-c2cc(C(F)(F)F)n3ncc(C(=O)NC4CCCC4)c3n2)c1	none
CCOC(=O)N1CCC(N2C(=O)c3ccc(C(=O)O)cc3C2=O)CC1	none
COC(=O)C1C(=O)C=C(Nc2cc(OC)ccc2OC)CC1c1ccc(OC)cc1 (stereo not given)	none
CN(C)/C=C/C(=N)SCc1c(F)cccc1Cl	VACV E9 pol inh 75
CC(Oc1ccc(-c2ccccc2)c(F)c1)c1ccnc(N)n1 (stereo not given)	none
Cc1ccc(N=Cc2c[nH]c3ccccc23)c(C)c1	none
O=C(O)COc1ccc(NS(=O)(=O)c2cccc3nsnc23)cc1	none
Nc1nc(=Nc2ccccc2)n2c(n1)sc1ccccc12	none
Nc1ccc(C(c2ccc(N)cc2)C2NC(=O)c3ccccc32)cc1 (stereo not given)	none
CC1CCN(S(=O)(=O)c2ccc(N=C3C(=O)Nc4ccccc43)cc2)CC1	none
FC(F)(F)c1cnc(N2CCN(CCOCc3ccc(Cl)cc3)CC2)c(Cl)c1	none
O=C(NC1=NCCS1)c1ccccc1OCc1ccccc1	none
COC(C)n1cc(Br)c(=O)[nH]c1=O (stereo not given)	none
CCC1CSC(Nc2ccccc2)=N1 (stereo not given)	none
O=C(/C=C1/Sc2ccccc2N(Cc2ccc(F)cc2)C1=O)NCc1ccccc1	none
Cc1ccc(-c2onc3ccc(Cl)cc23)cc1	none
CN(C)CCCNc1ncnc2ccccc12	none
COc1ccc(-c2cc(C(F)(F)F)nc(SCCC(=O)Nc3ccccc3)n2)cc1	none
O=C(Sc1ccc(Cl)cc1)c1ccc(-c2cccs2)s1	none
CN(C)CCCNc1c2c(nc3ccccc13)CCC2	VACV E9 pol inh 26.7
CNC(=O)CN1C(=O)/C(=C/c2ccccc2C)Sc2ccccc21	none
O=C(c1cn(-c2ccccc2)nc1-c1cccnc1)N1CCOCC1	none
CC(C)CCn1c(CNC(=O)c2ccccc2)nc2ccccc21	none
Cc1nc(COc2cc(C)c(Cl)c(C)c2Cl)cs1	none

Bioassay records (PubChem BioAssay)
